Among the data in PubChem BioAssay (EPA / NIEHS) are outcome values, retold here.

Each structure is given as a SMILES string. Results filed as inconclusive are left out. Calls of active or inactive are those of the source. Rule for the calls: active = hit-call score of the fitted dose curve at least 0.9, where 1 is the maximum; inconclusive = response in the unintended direction; inactive = score below 0.9.

The target of the assay is human Vitamin D Receptor (VDR), VDR (gene 7421) (UniProt P11473). Nature of the assay: ATG_VDR_TRANS: Attagene TRANS-FACTORIAL HepG2 Assay for human Vitamin D Receptor (VDR) (AID 2283022). Put shortly: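 Fluorescence of labelled reporter cDNA fragments, resolved by capillary electrophoresis, gives mRNA induction after 24 h treatment of HepG2 cells carrying transfected Gal4-fusion reporter units. Activity is fitted in the positive direction with DMSO as baseline.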
human Vitamin D Receptor (VDR), VDR (gene 7421), sequence (P11473 whole entry, looked up, the tested form may be a part): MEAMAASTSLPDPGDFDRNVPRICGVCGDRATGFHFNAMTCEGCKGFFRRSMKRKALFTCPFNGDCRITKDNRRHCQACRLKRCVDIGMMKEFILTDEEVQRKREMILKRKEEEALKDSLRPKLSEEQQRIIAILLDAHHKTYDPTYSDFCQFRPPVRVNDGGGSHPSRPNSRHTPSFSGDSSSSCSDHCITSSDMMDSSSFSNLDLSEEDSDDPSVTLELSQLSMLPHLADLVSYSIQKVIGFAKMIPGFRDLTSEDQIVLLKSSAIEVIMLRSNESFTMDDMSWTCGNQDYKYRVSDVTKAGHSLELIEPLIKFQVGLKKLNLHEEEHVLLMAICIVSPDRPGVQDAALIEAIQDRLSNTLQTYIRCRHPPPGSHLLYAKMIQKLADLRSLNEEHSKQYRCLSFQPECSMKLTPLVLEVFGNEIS
Consider `CCC(CC)CO`, for which the compound was called inactive.
Turning to `Cc1ccncc1`, the compound was called inactive.
The value for `CCc1cccc(O)c1` was “inactive”; that for `CCO[Si](CC)(OCC)OCC` was “inactive”; that for `CN1CCc2cccc3c2[C@H]1Cc1ccc(O)c(O)c1-3` was “inactive”.
For `CN(C)C`, the compound was called inactive.
The value for `CC/C=C\C#N` was “inactive”.
The same measure for `CC(=O)c1ccc(O)cc1`: “inactive”.
